Reference: PubChem BioAssay (Tox21)
Inconclusive results are not listed. Activity calls are given as the source filed them. Unless noted, calls come from the whole dose curve; as a rule, active = well fitted curve in the direction sought with a large enough effect in the repeat runs; inconclusive = weak or mixed curves; inactive = no such curve, though single readings can be large; an effect the other way counts as inactive or inconclusive. Positions of bridges follow the written chain, without caps; N, C: chain ends. Non-standard residues stand in square brackets, D forms with d. Residues, ends and D or L forms follow the SMILES beside them. *: point of attachment. X2 = CC[C@H](C)CCCCC(=O)*; Dab = NCC[C@H](N)C(=O)O

Columns and labels:
[1] = qHTS assay to identify small molecule antagonists of the glucocorticoid receptor (GR) signaling pathway - cell viability counter screen (AID 720693); note: nearly all actives have a fitted effect of over 55% in size; note: potency is the fitted concentration of half-maximal effect
[2] = qHTS assay for identifying genotoxic compounds that show differential cytotoxicity against isogenic chicken DT40 cell lines with known DNA damage response pathways - wild type cell line (AID 743012); note: nearly all actives have a fitted effect of over 60% in size; note: potency is the fitted concentration of half-maximal effect
Outline: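 Viability of DNA repair-proficient chicken DT40 cells was assessed by CellTiter-Glo luminescence following 40 h compound exposure at 37 C/5% CO2.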

[3] = qHTS assay for identifying genotoxic compounds that show differential cytotoxicity against isogenic chicken DT40 cell lines with known DNA damage response pathways - Rad54/Ku70 mutant cell line (AID 743015); note: nearly all actives have a fitted effect of over 60% in size; note: potency is the fitted concentration of half-maximal effect
[4] = qHTS assay to identify small molecule antagonists of the androgen receptor (AR) signaling pathway - cell viability counter screen (AID 743033; note: nearly all actives have a fitted effect of over 45% in size; note: potency is the fitted concentration of half-maximal effect)
[5] = qHTS assay to identify small molecule antagonists of the androgen receptor (AR) signaling pathway using the MDA cell line - cell viability counter screen (AID 743041; note: nearly all actives have a fitted effect of over 45% in size; note: potency is the fitted concentration of half-maximal effect)
Outline: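 Using the breast carcinoma line MDA-kb2 AR-luc, test chemicals were co-incubated with R1881 for 16 h; CellTiter-Fluor reagent, added at 15.5 h, provided a fluorescence measure of live cells.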

[6] = target: Androgen receptor (Homo sapiens) (UniProt P10275); assay: qHTS assay to identify small molecule antagonists of the androgen receptor (AR) signaling pathway (AID 743035; active = well fitted inhibition curve with a large enough effect in the signal ratio in the repeat runs, not every such curve was filed as active; the % refers to the signal ratio; note: potency is the fitted concentration of half-maximal effect)
Outline: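 Reporter HEK293 cells were exposed to compounds and R1881 overnight (16 h, 37C); beta-lactamase activity was then quantified by FRET fluorescence.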

[7] = target: Androgen receptor (Homo sapiens) (UniProt P10275); assay: qHTS assay to identify small molecule agonists of the androgen receptor (AR) signaling pathway using the MDA cell line (AID 743040; note: nearly all actives have a fitted effect of over 20% in size; note: potency is the fitted concentration of half-maximal effect)
Outline: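 Stable MMTV-luciferase reporter in MDA-kb2 cells; note the promoter carries GR as well as AR response elements. 16 h compound treatment, 37C, 0% CO2; ONE-Glo luminescence endpoint.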

[8] = target: Androgen receptor (Homo sapiens) (UniProt P10275); assay: qHTS assay to identify small molecule antagonists of the androgen receptor (AR) signaling pathway using the MDA cell line (AID 743042; note: nearly all actives have a fitted effect of over 55% in size)
Outline: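 Antagonist mode: compounds plus R1881 agonist added to MDA-kb2 AR-luc cells, incubated 16 h at 37C. Luciferase reporter luminescence quantified, with multiplexed CellTiter-Fluor readout for cell viability.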

[9] = qHTS assay for identifying genotoxic compounds that show differential cytotoxicity against isogenic chicken DT40 cell lines with known DNA damage response pathways - Rev3 mutant cell line (AID 743014); note: nearly all actives have a fitted effect of over 55% in size; note: potency is the fitted concentration of half-maximal effect
[10] = target: Androgen receptor (Homo sapiens) (UniProt P10275); assay: qHTS assay to identify small molecule agonists of the androgen receptor (AR) signaling pathway (AID 743036; active = well fitted activation curve with a large enough effect in the signal ratio in the repeat runs, with a control signal flat, not every such curve was filed as active; the % refers to the signal ratio)
Outline: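 Beta-lactamase under UAS control, stably integrated in HEK293 GripTite cells, reports receptor activation. After 16 h compound treatment, cells received FRET substrate for 2 h at room temperature before fluorescence reading.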

Measured: Potency

Androgen receptor (Homo sapiens), sequence (P10275 whole entry, looked up): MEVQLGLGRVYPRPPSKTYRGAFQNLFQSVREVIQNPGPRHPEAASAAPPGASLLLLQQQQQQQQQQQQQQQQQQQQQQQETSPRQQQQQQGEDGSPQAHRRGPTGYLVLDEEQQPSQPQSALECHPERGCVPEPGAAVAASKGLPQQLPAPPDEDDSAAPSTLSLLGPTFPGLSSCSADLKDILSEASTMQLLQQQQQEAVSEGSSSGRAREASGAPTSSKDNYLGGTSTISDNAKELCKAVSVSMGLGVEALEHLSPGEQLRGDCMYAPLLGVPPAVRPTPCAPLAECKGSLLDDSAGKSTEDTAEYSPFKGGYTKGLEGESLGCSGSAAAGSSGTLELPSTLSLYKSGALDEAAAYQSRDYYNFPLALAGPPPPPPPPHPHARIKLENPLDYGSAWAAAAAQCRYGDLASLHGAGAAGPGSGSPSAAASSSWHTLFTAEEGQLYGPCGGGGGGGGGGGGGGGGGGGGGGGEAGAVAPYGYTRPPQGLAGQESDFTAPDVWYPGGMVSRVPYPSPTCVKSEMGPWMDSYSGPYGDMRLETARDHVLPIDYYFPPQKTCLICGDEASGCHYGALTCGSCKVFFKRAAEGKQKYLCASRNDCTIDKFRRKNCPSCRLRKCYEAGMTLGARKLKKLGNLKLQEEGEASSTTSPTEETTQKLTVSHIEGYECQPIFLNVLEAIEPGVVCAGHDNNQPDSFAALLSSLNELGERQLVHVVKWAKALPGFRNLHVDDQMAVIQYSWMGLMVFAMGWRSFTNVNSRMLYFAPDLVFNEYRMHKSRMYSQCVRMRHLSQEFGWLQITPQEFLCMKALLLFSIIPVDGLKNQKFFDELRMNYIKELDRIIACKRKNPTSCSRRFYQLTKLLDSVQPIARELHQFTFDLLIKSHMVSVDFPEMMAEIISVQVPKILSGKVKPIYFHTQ

O=[N+]([O-])O[C@@H]1CO[C@H]2[C@@H]1OC[C@@H]2O
inactive: [1] | [2] | [3] | [4] | [5]

CCCCCCCCCCCCCCCCOCCOCCOCCOCCOCCOCCOCCOCCOCCOCCOCCOCCOCCOCCOCCOCCOCCOCCOCCOCCO
active: [1] 13.4 µM | [2] 2.37 µM | [3] 29.8 µM | [5] 29.8 µM

CC[C@H](C)[C@H]1O[C@]2(CC[C@@H]1C)C[C@@H]1C[C@@H](C/C=C(\C)[C@@H](O[C@H]3C[C@H](OC)[C@@H](O[C@H]4C[C@H](OC)[C@@H](O)[C@H](C)O4)[C@H](C)O3)[C@@H](C)/C=C/C=C3\CO[C@@H]4[C@H](O)C(C)=C[C@@H](C(=O)O1)[C@]34O)O2
inactive: [6] | [7] | [5] | [8]
active: [1] 6.01 µM | [2] 3.76 µM | [3] 7.5 µM

C[C@H](N)C(=O)N[C@@H](C)P(=O)(O)O
inactive: [1] | [9] | [3] | [4]

CC[C@H](C)CCCCC(=O)N[C@@H](CCN)C(=O)N[C@H](C(=O)N[C@@H](CCN)C(=O)N[C@H]1CCNC(=O)[C@@H]([C@H](C)O)NC(=O)[C@H](CCN)NC(=O)[C@H](CCN)NC(=O)[C@H](CC(C)C)NC(=O)[C@@H](CC(C)C)NC(=O)[C@H](CCN)NC1=O)[C@@H](C)O (X2-[Dab]T[Dab][Dab][Dab][dL]L[Dab][Dab][dT]; lactam 4-C)
inactive: [1] | [2] | [5]

CC#CCC(C)[C@H](O)/C=C/[C@@H]1[C@H]2C/C(=C/CCCC(=O)O)C[C@H]2C[C@H]1O (some centres not stated)
inactive: [1] | [9] | [3] | [4] | [5]

CC1(C)S[C@@H]2[C@H](NC(=O)C(N)c3ccccc3)C(=O)N2[C@H]1C(=O)OC1OC(=O)c2ccccc21 (some centres not stated)
inactive: [1] | [9] | [3]

CCCCCCCCCCCCCCCCCCOP(=O)([O-])OC1CC[N+](C)(C)CC1
inactive: [1] | [9] | [4]
active: [3] 14.6 µM

CCC(=O)NCCC1CCc2ccc3c(c21)CCO3 (configuration not stated)
inactive: [1] | [6] | [10] | [7] | [5] | [8]
active: [2] 26.6 µM

CS(=O)(=O)c1ccc(C2=C(c3ccccc3)C(=O)OC2)cc1
inactive: [1] | [9] | [3] | [4] | [5]

CC(NNC(=O)c1ccccc1)c1ccccc1 (configuration not stated)
inactive: [1] | [9] | [3] | [4] | [10] | [7] | [5] | [8]

Cn1c(O)c(N=NC(N)=S)c2ccccc21
active: [9] 10.6 µM | [3] 8.41 µM | [4] 2.68 µM
inactive: [1] | [5]

O=C(COc1ccc(Cl)cc1)OCCNC12CC3CC(CC(C3)C1)C2
inactive: [1] | [2] | [5]

CCOC(=O)O[C@]1(C(=O)COC(=O)CC)CC[C@H]2[C@@H]3CCC4=CC(=O)C=C[C@]4(C)[C@H]3[C@@H](O)C[C@@]21C
active: [6] 2.04 µM | [7] 0.0507 µM
inactive: [1] | [2] | [5] | [8]

O=C(Nc1ccc(Br)cc1)c1cc(Br)c(Br)s1
active: [1] 21.3 µM | [9] 33.5 µM | [3] 26.6 µM | [4] 21.3 µM
inactive: [5]

CCOc1cc(-c2nccc3cc(OC)c(OC)cc23)cc(OCC)c1OCC
inactive: [1] | [4]
active: [9] 6.68 µM | [3] 8.41 µM

COc1cc2c(cc1OC)[C@@H](c1ccccc1)CN(C)CC2
inactive: [1] | [9] | [3] | [4] | [6] | [10] | [7] | [5] | [8]

S=C1SCN(Cc2ccccc2)CN1Cc1ccccc1
active: [9] 13.3 µM | [3] 13.3 µM
inactive: [1] | [4]

CC1(C)C(\C=C/C=C\C=C/C=C2/N(CCCCS(=O)(=O)O)c3ccc4ccccc4c3C2(C)C)=[N+](CCCCS(=O)(=O)[O-])c2ccc3ccccc3c21
inactive: [1] | [4] | [6] | [7]
active: [9] 26.6 µM | [3] 29.8 µM

CC1(C)[C@@H]2CC[C@@]1(C)[C@H](OC(=O)CSC#N)C2
inactive: [1] | [9] | [3] | [4]

C=CCSSSCC=C
inactive: [1] | [9]

CCCCC(C)(O)C/C=C/[C@H]1[C@H](O)CC(=O)[C@@H]1CCCCCCC(=O)OC (some centres not stated)
inactive: [1] | [4] | [5]
active: [9] 1.68 µM | [3] 1.19 µM

COC(=O)C1=C(C#N)NC(C)=C(C(=O)OC(C)C)C1c1cccc([N+](=O)[O-])c1 (configuration not stated)
inactive: [1] | [4] | [5]
active: [9] 23.7 µM | [3] 18.8 µM

COc1ccc(C[C@@H](C)NC[C@H](O)c2ccc(O)c(NC=O)c2)cc1
inactive: [1] | [4] | [5]
active: [2] 29.8 µM

CCCCCCCCCCCCCCCCCCCCCCO
inactive: [1] | [9] | [3] | [4] | [5]
